# Measurements from paper PMC7862700, “An all-to-all approach to the identification of sequence-specific readers for epigenetic DNA modifications on cytosine”.
# Experiments:
# Experiment in all cases: DAPPL (digital affinity profiling via proximity ligation, sequencing); 10 mM Tris-HCl pH 7.5, 50 mM NaCl, 1 mM DTT, 4% glycerol, room temperature, 30 min; GST-TFs on glutathione beads, 16-mer random dsDNA library, 0.1% formaldehyde crosslink after washing; high values mean tight binding
# Details in all cases: protein: recombinant; tags: N-terminal GST; dsDNA, one strand shown
# [1] = target: T1, ELK1 (Homo sapiens, UniProt P19419 1-428)
# T1 sequence: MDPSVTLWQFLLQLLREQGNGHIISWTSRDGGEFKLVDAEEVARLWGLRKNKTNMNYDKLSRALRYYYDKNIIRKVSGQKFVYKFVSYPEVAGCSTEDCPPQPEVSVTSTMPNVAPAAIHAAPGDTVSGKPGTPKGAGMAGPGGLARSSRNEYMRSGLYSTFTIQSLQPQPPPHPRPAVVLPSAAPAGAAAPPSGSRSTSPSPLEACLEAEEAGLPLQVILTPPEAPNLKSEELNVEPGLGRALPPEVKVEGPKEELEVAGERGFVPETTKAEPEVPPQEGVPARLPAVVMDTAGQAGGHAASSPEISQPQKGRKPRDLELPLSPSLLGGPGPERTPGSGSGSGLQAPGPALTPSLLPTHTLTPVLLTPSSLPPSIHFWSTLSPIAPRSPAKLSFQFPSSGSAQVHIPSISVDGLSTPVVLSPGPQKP
# Method in brief: (§1)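 GST fusions of human transcription factors were expressed in yeast and captured with glutathione beads. Once given DNA barcodes and pooled alongside a tag-only sample, they were incubated for 30 min at room temperature with 200 nmole of a random double-stranded 16-mer DNA library in Tris/NaCl/DTT/glycerol buffer, then washed, crosslinked (0.1% formaldehyde), proximity-ligated, PCR-amplified and sequenced on an Illumina NextSeq500. The binding signal of each hexamer is its read frequency for a factor divided by its frequency for the tag-only sample.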
# [2] = target: T2, ERG (Homo sapiens, UniProt P11308 1-479)
# T2 sequence: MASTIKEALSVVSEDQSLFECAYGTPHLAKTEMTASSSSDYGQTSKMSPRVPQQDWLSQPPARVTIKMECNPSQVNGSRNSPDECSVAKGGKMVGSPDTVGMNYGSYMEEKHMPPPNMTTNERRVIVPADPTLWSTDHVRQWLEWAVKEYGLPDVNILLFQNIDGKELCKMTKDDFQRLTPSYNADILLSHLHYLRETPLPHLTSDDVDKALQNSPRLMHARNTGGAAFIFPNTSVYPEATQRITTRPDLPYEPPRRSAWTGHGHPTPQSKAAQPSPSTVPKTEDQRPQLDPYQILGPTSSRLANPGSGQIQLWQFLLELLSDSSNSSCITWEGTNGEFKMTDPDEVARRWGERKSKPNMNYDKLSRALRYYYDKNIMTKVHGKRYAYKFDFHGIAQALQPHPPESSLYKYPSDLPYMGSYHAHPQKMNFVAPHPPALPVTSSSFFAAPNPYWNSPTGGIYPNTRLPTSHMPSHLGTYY
# Method in brief: as §1
# [3] = target: T3, EHF (Homo sapiens, UniProt Q9NZC4 1-300)
# T3 sequence: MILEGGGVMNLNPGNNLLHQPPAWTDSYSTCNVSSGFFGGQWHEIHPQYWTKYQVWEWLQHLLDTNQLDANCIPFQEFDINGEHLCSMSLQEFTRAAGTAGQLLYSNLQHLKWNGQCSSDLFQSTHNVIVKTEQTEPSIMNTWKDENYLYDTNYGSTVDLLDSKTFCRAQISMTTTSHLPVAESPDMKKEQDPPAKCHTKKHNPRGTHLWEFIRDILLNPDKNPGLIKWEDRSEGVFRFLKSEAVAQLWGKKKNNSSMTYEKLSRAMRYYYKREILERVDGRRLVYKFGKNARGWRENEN
# Method in brief: as §1
# [4] = target: SPIB (Homo sapiens, UniProt Q01892 1-262)
# Chain of SPIB (Q01892 whole entry): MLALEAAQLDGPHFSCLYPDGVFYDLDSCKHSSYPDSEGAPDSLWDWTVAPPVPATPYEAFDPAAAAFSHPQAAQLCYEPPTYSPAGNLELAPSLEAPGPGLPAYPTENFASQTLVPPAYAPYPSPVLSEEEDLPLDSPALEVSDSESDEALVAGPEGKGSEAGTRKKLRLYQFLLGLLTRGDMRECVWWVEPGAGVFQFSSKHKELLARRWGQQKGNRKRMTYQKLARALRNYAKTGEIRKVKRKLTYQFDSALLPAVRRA
# Method in brief: as §1
# [5] = target: T4, ELK3 (Homo sapiens, UniProt P41970 1-407)
# T4 sequence: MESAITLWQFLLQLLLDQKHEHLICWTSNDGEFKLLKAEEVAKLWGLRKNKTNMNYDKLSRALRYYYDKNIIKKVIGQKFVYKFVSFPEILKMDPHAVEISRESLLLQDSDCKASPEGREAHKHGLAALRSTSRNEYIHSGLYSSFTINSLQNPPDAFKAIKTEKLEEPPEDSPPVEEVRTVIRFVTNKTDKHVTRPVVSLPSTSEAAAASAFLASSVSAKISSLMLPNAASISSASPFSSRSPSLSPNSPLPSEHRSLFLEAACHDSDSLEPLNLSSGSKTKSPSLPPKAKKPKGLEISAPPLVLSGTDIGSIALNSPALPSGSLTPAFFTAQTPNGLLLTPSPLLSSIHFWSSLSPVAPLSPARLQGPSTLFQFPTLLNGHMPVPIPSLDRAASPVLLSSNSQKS
# Method in brief: as §1
# [6] = target: ETV5 (Homo sapiens, UniProt P41161 1-510)
# Chain of ETV5 (P41161 whole entry): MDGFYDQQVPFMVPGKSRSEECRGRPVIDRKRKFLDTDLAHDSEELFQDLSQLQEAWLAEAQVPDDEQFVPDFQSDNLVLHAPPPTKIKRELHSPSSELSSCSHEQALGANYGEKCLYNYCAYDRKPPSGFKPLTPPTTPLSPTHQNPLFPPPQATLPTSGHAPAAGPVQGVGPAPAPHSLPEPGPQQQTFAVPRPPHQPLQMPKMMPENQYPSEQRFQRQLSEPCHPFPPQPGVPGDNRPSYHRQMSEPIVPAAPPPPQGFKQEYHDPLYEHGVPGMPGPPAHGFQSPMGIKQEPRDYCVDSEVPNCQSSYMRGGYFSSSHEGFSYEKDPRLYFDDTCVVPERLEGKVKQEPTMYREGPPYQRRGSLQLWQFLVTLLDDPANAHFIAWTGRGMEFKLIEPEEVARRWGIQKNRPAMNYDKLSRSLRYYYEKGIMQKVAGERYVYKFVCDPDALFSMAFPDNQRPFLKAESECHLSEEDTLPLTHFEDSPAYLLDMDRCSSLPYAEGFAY
# Method in brief: as §1
# [7] = target: T5, ELF3 (Homo sapiens, UniProt P78545 1-371)
# T5 sequence: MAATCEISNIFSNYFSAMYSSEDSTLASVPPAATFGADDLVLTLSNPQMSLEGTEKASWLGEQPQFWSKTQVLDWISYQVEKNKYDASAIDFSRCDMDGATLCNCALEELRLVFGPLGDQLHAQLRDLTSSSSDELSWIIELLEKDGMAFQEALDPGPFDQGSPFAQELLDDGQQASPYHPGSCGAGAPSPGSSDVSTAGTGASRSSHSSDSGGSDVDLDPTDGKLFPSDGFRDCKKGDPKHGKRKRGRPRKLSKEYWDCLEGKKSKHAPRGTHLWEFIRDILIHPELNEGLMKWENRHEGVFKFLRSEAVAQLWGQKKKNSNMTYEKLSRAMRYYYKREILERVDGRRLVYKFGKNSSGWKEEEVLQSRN
# Method in brief: as §1
# [8] = target: ETV1 (Homo sapiens, UniProt P50549 1-477)
# Chain of ETV1 (P50549 whole entry): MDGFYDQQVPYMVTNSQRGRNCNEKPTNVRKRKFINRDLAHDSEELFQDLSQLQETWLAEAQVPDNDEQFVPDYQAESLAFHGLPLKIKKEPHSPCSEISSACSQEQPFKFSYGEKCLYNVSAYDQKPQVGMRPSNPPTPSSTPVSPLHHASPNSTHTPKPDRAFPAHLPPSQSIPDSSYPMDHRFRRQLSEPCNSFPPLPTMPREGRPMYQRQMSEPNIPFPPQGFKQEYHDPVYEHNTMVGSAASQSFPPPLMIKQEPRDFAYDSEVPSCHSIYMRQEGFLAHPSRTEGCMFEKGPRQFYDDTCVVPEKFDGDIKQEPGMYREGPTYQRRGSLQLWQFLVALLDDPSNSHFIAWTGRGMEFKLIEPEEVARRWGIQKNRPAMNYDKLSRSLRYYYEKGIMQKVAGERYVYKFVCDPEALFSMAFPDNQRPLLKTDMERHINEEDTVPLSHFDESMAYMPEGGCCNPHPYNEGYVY
# Method in brief: as §1
# [9] = target: T6, ETS2 (Homo sapiens, UniProt P15036 1-469)
# T6 sequence: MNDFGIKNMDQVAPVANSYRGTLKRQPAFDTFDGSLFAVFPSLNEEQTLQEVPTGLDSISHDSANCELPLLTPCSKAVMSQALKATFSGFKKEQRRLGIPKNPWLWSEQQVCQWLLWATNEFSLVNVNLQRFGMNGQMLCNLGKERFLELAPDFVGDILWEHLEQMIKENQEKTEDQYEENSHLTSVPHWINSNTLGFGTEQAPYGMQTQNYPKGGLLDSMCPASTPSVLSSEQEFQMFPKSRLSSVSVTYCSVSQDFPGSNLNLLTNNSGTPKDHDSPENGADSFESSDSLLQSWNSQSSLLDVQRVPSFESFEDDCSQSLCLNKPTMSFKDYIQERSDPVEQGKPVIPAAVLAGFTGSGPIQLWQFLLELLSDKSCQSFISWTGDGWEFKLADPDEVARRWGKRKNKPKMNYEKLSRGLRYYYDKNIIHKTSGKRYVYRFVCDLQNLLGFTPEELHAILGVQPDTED
# Method in brief: as §1
# [10] = target: T7, SPDEF (Homo sapiens, UniProt O95238 1-335)
# T7 sequence: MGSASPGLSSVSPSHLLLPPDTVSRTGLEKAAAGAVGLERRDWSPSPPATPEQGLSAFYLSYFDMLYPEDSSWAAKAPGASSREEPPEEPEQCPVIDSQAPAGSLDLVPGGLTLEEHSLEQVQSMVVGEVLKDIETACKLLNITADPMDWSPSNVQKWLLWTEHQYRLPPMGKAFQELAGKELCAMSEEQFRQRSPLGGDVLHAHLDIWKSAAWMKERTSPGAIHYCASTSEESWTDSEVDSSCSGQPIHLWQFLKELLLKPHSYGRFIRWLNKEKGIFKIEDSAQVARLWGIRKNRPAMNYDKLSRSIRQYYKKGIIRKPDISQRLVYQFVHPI
# Method in brief: as §1
# [11] = target: T8, ETV7 (Homo sapiens, UniProt Q9Y603 1-341)
# T8 sequence: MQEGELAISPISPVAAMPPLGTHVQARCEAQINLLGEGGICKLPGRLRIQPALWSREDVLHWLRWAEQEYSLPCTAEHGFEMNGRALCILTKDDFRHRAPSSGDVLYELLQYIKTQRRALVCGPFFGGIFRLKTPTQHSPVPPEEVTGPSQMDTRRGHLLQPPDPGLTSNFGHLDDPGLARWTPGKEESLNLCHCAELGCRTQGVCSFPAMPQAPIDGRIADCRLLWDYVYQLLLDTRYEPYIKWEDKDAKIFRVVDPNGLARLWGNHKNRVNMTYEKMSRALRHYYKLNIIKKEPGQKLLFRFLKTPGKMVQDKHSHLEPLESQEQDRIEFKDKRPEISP
# Method in brief: as §1
# [12] = target: T9, ETV3 (Homo sapiens, UniProt P41162-2 1-143)
# T9 sequence: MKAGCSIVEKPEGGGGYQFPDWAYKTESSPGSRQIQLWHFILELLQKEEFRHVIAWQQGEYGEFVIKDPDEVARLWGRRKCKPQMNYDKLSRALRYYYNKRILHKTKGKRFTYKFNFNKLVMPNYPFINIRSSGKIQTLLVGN
# Method in brief: as §1
# [13] = target: ETV6 (Homo sapiens, UniProt P41212 1-452)
# Chain of ETV6 (P41212 whole entry): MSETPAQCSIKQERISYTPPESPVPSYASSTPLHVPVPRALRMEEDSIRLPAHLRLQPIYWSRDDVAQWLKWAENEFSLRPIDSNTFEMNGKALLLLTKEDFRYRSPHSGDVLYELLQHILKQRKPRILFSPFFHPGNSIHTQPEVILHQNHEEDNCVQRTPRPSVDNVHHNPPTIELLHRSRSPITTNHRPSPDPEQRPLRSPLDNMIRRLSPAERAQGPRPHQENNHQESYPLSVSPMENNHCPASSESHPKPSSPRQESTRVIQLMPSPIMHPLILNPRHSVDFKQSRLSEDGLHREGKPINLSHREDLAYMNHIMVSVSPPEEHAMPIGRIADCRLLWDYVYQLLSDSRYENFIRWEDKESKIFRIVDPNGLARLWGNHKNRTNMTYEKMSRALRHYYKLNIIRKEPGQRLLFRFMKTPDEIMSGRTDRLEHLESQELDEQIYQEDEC
# Method in brief: as §1
sequence,measurement,setting,value
GCCGGA,binding signal,[1],"1.17 fold enrichment (6-mer frequency, TF over GST control)"
same,binding signal,[2],"1.27 fold enrichment (6-mer frequency, TF over GST control)"
same,binding signal,[3],"1.08 fold enrichment (6-mer frequency, TF over GST control)"
same,binding signal,[4],"1.01 fold enrichment (6-mer frequency, TF over GST control)"
same,binding signal,[5],"1.11 fold enrichment (6-mer frequency, TF over GST control)"
same,binding signal,[6],"1.16 fold enrichment (6-mer frequency, TF over GST control)"
same,binding signal,[7],"1.05 fold enrichment (6-mer frequency, TF over GST control)"
same,binding signal,[8],"1.07 fold enrichment (6-mer frequency, TF over GST control)"
same,binding signal,[9],"1.01 fold enrichment (6-mer frequency, TF over GST control)"
same,binding signal,[10],"1.37 fold enrichment (6-mer frequency, TF over GST control)"
same,binding signal,[11],"1 fold enrichment (6-mer frequency, TF over GST control)"
same,binding signal,[12],"1.1 fold enrichment (6-mer frequency, TF over GST control)"
same,binding signal,[13],"1.07 fold enrichment (6-mer frequency, TF over GST control)"
